Only some compounds are listed: those with a hit (about 3.7% of all), similar ones and a draw of the others.
UGM FP inh – Mtb UDP-galactopyranose mutase inhibition; purified UGM, fluorescence polarization probe displacement; inhibition, % at 10 µM; 320,000 tested, 0.06% active; in the data active = inhibition above about 10%, passing the limit was not always enough
Mtb FBA inh – inhibitors of M. tuberculosis fructose-bisphosphate aldolase. P9WQA3. purified M. tuberculosis FBA, fluorescence read-out. inhibition, % at 1 µM. 360,000 tested, 2.3% active; in the data active = inhibition above about 27%;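 note: 0% = vehicle and 100% = reference inhibitor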
Target sequence (P9WQA3 whole entry, looked up): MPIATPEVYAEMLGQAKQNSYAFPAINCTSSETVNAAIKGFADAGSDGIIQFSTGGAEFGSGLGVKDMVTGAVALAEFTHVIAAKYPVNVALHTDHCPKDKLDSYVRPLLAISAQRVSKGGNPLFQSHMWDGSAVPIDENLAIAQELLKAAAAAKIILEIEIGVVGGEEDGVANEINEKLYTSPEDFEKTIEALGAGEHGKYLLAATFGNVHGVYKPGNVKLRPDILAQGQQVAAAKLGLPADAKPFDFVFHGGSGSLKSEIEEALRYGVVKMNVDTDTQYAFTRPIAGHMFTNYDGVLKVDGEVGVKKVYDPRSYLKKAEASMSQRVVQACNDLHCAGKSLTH
GDH-TPI inh – counter-screen for M. tuberculosis FBA inhibitors: GDH-TPI coupled enzymes; GDH-TPI coupled enzyme counterscreen, NADH absorbance; inhibition, % at 4.8 µM; 360,000 tested, 1.2% active; in the data active = inhibition above about 30%;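 note: 0% = DMSO wells and 100% = wells lacking the enzyme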
Mtb betalactam – beta-lactam sensitization of Mtb H37Rv; M. tuberculosis H37Rv growth with meropenem, percent inhibition; inhibition, % at 25 µM; 330,000 tested, 0.27% active; call rule not given here;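 note: growth measured after seven days incubation then overnight dye step; 0% = bacteria only wells and 100% = bacteria with antibiotic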
Rv3671c inh – Rv3671c (M. tuberculosis) protease inhibition; P9WHR9; inhibition, % at 5.96 µM; 320,000 tested, 0.048% active; in the data active = inhibition above about 38%;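 note: extracellular domain of Rv3671c used as enzyme; 0% = enzyme with DMSO and 100% = no enzyme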
FadD28 binding – inhibitors of Mycobacterium tuberculosis FadD28 bisubstrate binding | 360,000 tested, 0.22% active | inhibition, % at 12.5 µM | FadD28 bisubstrate probe binding, fluorescence polarization; in the data active = inhibition above about 8.5%, passing the limit was not always enough
* hit, by the source's call.

How did CCc1ccccc1NC(=O)c1cccc(NC(=O)/C=C/c2ccco2)c1 do in these assays?
UGM FP inh: 0.8; Mtb FBA inh: -0.5; GDH-TPI inh: 44.4*; Mtb betalactam: 1.2; Rv3671c inh: -18.4; FadD28 binding: -11.5

Results for C=CCNC(=O)C1CCN(c2cc(C)nc(-c3ccccc3)n2)CC1 ?
UGM FP inh: -0.6; Mtb FBA inh: -2.3; GDH-TPI inh: 1.6; Mtb betalactam: -0.4; Rv3671c inh: 2.4; FadD28 binding: -3.6

How did O=C(/C=C\c1ccco1)Nc1nc(-c2ccc3ccccc3c2)cs1 do in these assays?
UGM FP inh: -2.1; Mtb FBA inh: 2.5; GDH-TPI inh: 36.1*; Mtb betalactam: -0.3; Rv3671c inh: -168.2; FadD28 binding: -0.6

Results for Cc1c(N2C(=O)CS/C2=N\N=C\c2ccc(Cl)cc2)c(=O)n(-c2ccccc2)n1C ?
UGM FP inh: 0.6; Mtb FBA inh: 0.9; GDH-TPI inh: 10.4; Mtb betalactam: inconclusive; Rv3671c inh: 5.4; FadD28 binding: -4.5

How did Cc1onc(-c2ccccc2)c1NC(=O)OC(C)c1cccnc1 (stereo not drawn) do in these assays?
Mtb FBA inh: -1.5; GDH-TPI inh: 0.9; FadD28 binding: -3.3

Results for COc1ccc(/C=N/NC(=O)c2cccc(NC(=O)c3ccccc3Cl)c2)c(OC)c1 ?
UGM FP inh: 0.7; Mtb FBA inh: 1.7; GDH-TPI inh: 31.1*; Mtb betalactam: 2.9; Rv3671c inh: -25.4; FadD28 binding: -2.4

How did CCOC(=O)c1sc(=S)n(C)c1NC(=O)c1ccccc1Cl do in these assays?
UGM FP inh: -1.4; Mtb FBA inh: 0.0; GDH-TPI inh: 39.5*; Mtb betalactam: -1.6; Rv3671c inh: -11.3; FadD28 binding: -3.0

How did CC1(C(=O)NS(=O)(=O)c2cccc(OC(F)F)c2)CCN1C(=O)Cc1ccsc1 (stereo not drawn) do in these assays?
Mtb FBA inh: -1.2; GDH-TPI inh: 6.2; FadD28 binding: -0.9

What do the screens show for `COc1ccc(N2CCN(C(=O)c3ccc4[nH]c(C)c(C)c4c3)CC2)cc1`?
UGM FP inh: 0.4; Mtb FBA inh: 0.6; GDH-TPI inh: -0.5; Mtb betalactam: 74.7; Rv3671c inh: 7.2; FadD28 binding: -2.2

Results for Brc1cc2c(cc1/C=N/Nc1nc(N3CCCC3)nc(N3CCOCC3)n1)OCO2 ?
UGM FP inh: -2.0; Mtb FBA inh: -3.7; GDH-TPI inh: 31.6*; Mtb betalactam: 5.8; Rv3671c inh: 5.3; FadD28 binding: -0.3

What do the screens show for `O=C(CN1CCN(c2ccc(O)cc2)CC1)Nc1ccc(S(=O)(=O)N2CCCC2)cc1`?
UGM FP inh: 1.5; Mtb FBA inh: 2.0; GDH-TPI inh: 7.3; Mtb betalactam: -5.3; Rv3671c inh: -5.1; FadD28 binding: 2.0

What do the screens show for `CC1(C(=O)NS(=O)(=O)C2CC2)CCCN(C(=O)c2ccc(F)cc2Cl)C1` (stereo not drawn)?
Mtb FBA inh: -2.5; GDH-TPI inh: -1.3; FadD28 binding: -3.6

How did Nc1nc(NCCO)nc(NCc2ccccc2)c1[N+](=O)[O-] do in these assays?
UGM FP inh: 2.3; Mtb FBA inh: -0.4; GDH-TPI inh: 25.3; Mtb betalactam: 4.1; Rv3671c inh: 3.3; FadD28 binding: -2.3

How did Nc1nc(=S)ss1 do in these assays?
Mtb FBA inh: 0.7; GDH-TPI inh: 13.2; FadD28 binding: 0.5

How did Cc1ccc(-n2c(=O)c(C#N)cc3c(=O)n4ccccc4nc32)cc1 do in these assays?
UGM FP inh: 0.5; Mtb FBA inh: 148.6*; GDH-TPI inh: 3.0; Mtb betalactam: 9.4; Rv3671c inh: 2.6; FadD28 binding: -4.0

Results for Cc1ccsc1C1Nc2ccccc2-c2nc3ccccc3n21 (stereo not drawn) ?
UGM FP inh: -3.0; Mtb FBA inh: 178.1*; GDH-TPI inh: 11.8; Mtb betalactam: 2.1; Rv3671c inh: -8.4; FadD28 binding: -3.3

How did CC(C)OCCCn1c(-c2ccco2)nc2nc3ccccc3nc21 do in these assays?
UGM FP inh: -0.8; Mtb FBA inh: active; GDH-TPI inh: 36.0*; Mtb betalactam: 18.1; Rv3671c inh: -2.8; FadD28 binding: 2.2

What do the screens show for `CN(N=Nc1ccc([N+](=O)[O-])cc1)c1ccccc1`?
UGM FP inh: 25.6*; Mtb FBA inh: -9.4; GDH-TPI inh: 13.2; Mtb betalactam: 50.7; Rv3671c inh: -6.7; FadD28 binding: 0.1

How did CCOC(=O)c1csc(-c2ccc(COC(=O)c3ccccc3)o2)n1 do in these assays?
Mtb FBA inh: 2.2; FadD28 binding: -1.8

What do the screens show for `N#C/C(=N\Nc1ccc(Cl)cc1)C(=O)c1ccccc1`?
UGM FP inh: -0.1; Mtb FBA inh: -18.2; GDH-TPI inh: 31.1*; Mtb betalactam: -3.2; Rv3671c inh: 1.3; FadD28 binding: 0.6

How did Cc1[nH]c2ccccc2c1/C=N/NC(=O)c1cc(C(C)C)[nH]n1 do in these assays?
UGM FP inh: -0.4; Mtb FBA inh: 1.9; GDH-TPI inh: 47.3*; Mtb betalactam: -1.3; Rv3671c inh: 5.6; FadD28 binding: -0.4

How did CC1NC(=O)c2cccnc2-n2c1nc1cc(F)ccc1c2=O (stereo not drawn) do in these assays?
Mtb FBA inh: 1.1; GDH-TPI inh: 3.3; FadD28 binding: -1.5

How did CCOc1cc2c(cc1/C=C/C(=O)O)OC(C)C2 (stereo not drawn) do in these assays?
UGM FP inh: 0.4; Mtb FBA inh: 147.5*; GDH-TPI inh: -1.3; Mtb betalactam: 5.5; Rv3671c inh: -11.0; FadD28 binding: -2.9

How did CCCCCc1cc(O)c2c(C)cc(=O)oc2c1 do in these assays?
UGM FP inh: 0.7; Mtb FBA inh: 2.5; GDH-TPI inh: 21.8; Mtb betalactam: -1.1; Rv3671c inh: -28.9; FadD28 binding: -1.0

Results for CCOC(=O)c1sc(=S)n(C)c1NC(=O)c1ccc(OC)cc1 ?
UGM FP inh: -2.8; Mtb FBA inh: -0.4; GDH-TPI inh: 36.5*; Mtb betalactam: 95.0; Rv3671c inh: 3.1; FadD28 binding: -3.9

Results for O=C(N/N=C/c1cccnc1)c1ccccc1NS(=O)(=O)c1cccs1 ?
UGM FP inh: 0.5; Mtb FBA inh: 7.6; GDH-TPI inh: 8.1; Mtb betalactam: 5.2; Rv3671c inh: 1.4; FadD28 binding: -2.2

How did N#CCSc1nc2cc(C(=O)N3CCC(C(N)=O)CC3)ccc2c2nc3ccccc3n12 do in these assays?
UGM FP inh: 2.9; Mtb FBA inh: 0.8; GDH-TPI inh: 31.5*; Mtb betalactam: -5.9; Rv3671c inh: 1.2; FadD28 binding: -3.1

How did O=C1Nc2c(Cl)cc(Cl)cc2C1=O do in these assays?
Mtb FBA inh: 4.7; GDH-TPI inh: 2.6; FadD28 binding: -3.3

How did COc1ccc(C(=O)N/N=C/c2ccccc2OC(=O)c2ccccc2)cc1 do in these assays?
UGM FP inh: -2.3; Mtb FBA inh: 2.5; GDH-TPI inh: 6.5; Mtb betalactam: 15.6; Rv3671c inh: -8.9; FadD28 binding: -0.8
